The values that follow come from PubChem BioAssay AID1529 (NMMLSC, 2009).

Each structure is given as a SMILES string. About 4,200 (1.4%) of roughly 290,000 compounds were called active. This is one part of a sample in which actives are shown more often than they occur. A number with no mark means an inactive call.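 How the source made its calls: active means binding response more than 3 SD above or below the average of its plate-row segment, actives on both sides; inconclusive means wells at one plate position flagged as instrument error; inactive means the rest.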

The target in this assay is Mitogen-activated protein kinase kinase kinase 3 (Homo sapiens) (UniProt Q99759). Put plainly: compounds raising or lowering MEK5 association with MEKK3 PB1 – biochemical, wildtype MEKK3, multiplex bead flow cytometry, Alexa488-MEK5, primary screen (AID 1529).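 Further: Alexa488 bead fluorescence after subtracting the streptavidin-only scavenger bead signal.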 To be noted: bead-based flow cytometry, Alexa488-MEK5 binding to MEKK3; at 10 µM; actives lie on both sides; 0 = blocked by unlabeled MEK5, 100 = vehicle. For orientation: A flow cytometer gives signals particle by particle.
Sequence of Mitogen-activated protein kinase kinase kinase 3 (Homo sapiens) (Q99759 whole entry, looked up): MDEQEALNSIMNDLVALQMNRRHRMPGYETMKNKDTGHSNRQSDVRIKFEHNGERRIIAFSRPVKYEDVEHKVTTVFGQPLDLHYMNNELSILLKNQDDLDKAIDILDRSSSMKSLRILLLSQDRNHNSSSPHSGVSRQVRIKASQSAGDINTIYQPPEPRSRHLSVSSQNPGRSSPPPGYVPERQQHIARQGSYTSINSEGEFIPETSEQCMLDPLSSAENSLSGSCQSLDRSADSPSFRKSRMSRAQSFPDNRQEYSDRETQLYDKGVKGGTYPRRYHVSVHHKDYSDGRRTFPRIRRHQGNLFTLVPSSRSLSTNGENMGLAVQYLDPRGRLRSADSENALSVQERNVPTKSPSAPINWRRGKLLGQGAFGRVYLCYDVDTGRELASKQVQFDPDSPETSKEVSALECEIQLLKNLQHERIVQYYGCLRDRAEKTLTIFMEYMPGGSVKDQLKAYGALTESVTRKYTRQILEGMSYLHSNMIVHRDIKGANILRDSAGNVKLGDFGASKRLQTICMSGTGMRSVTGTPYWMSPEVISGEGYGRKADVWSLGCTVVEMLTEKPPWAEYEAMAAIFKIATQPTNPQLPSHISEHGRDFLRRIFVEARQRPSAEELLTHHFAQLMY
As for `COc1cc2cc(C(=O)N/N=C/c3cccc(OC)c3OC)[nH]c2cc1OC`, the binding response (% of control) is 94%. The result for `CCOC(=O)c1cc2occc2n1CC(=O)NC1CCC(C)CC1` (stereo not drawn) reads 104%; that for `Nc1nc(SCc2cccc(Br)c2)n[nH]1`, 105%; that for `CCCCC(CC)CNCc1cccn1CCN1CCOCC1` (stereo not drawn), 100%. For the compound `COc1cc(NC(=O)c2cccnc2SC)cc(OC)c1`, the binding response (% of control) is 110%. Consider `CCOc1cc(NC(=S)NCc2ccco2)c(OCC)cc1NC(=O)c1ccco1`, for which the binding response (% of control) was 105%. With `CCOc1ccc(NC(=O)Nc2cc(C)ccc2OC)cc1` the figure was 71% [inhibitor] (active). On to `CCCc1nnc(SCC(=O)N2C(C)CCCC2C)n1CC` (stereo not drawn), for which the binding response (% of control) is 145% (active). The result for `O=C(CNC(=O)C(c1ccccc1)c1ccccc1)N/N=C\c1ccc2c(c1)OCO2` reads 104%; that for `C=CCOC(=O)C1=C[C@H](c2ccc(Br)cc2)C[C@H](OCCCCO)O1`, 99%. Regarding `c1ccc(CCc2nc(-c3ccncc3)no2)cc1`, the binding response (% of control) is 105%. With `Cc1ccc(-c2nc3ccccc3[nH]2)cc1NC(=O)c1sc2ccccc2c1Cl` the figure was 102%. The result for `COc1cccc(OC)c1C(=O)Nc1ccc(Cc2ccncc2)cc1` reads 147% (active); that for `CCOc1ccccc1NC(=S)N1CCN(c2cccc(C)c2C)CC1`, 102%; that for `Cc1ccc(S(=O)(=O)NCC(C)NS(C)(=O)=O)cc1` (stereo not drawn), 97%. With `Cc1cs/c(=N\N=C\c2ccc(O)cc2)n1Cc1ccco1` the figure was 100%; with `C/C=C/c1ccc(OCCOc2ccc(C=O)cc2OC)c(OC)c1`, 100%; with `C(=N\N1CCN(c2ccccn2)CC1)/C1=C(N2CCOCC2)C(=C/c2ccccc2)/CC1`, 102%. For the compound `O=C(Nc1ccn(Cc2ccccc2)n1)c1cccc(F)c1`, the binding response (% of control) was 135% (active).

`Cc1ccc(CNC(=O)C2CCCN2S(=O)(=O)c2ccc3c(c2)C(C)(C)C(=O)N3C)cc1` (stereo not drawn): the binding response (% of control) is 104%. `Cc1nn(-c2ccccc2)c(C)c1NC(=O)COc1ccc(Cl)cc1Cl`: the binding response (% of control) was 104%. As to `Cc1nc2nc3c(cn2n1)C(=O)CC(c1ccccc1)C3` (stereo not drawn), the binding response (% of control) was 95%. The result for `O=c1c2c(-c3ccccc3)ccnc2[nH]n1-c1ccccc1` reads 109%.

Turning to `CCc1ccc2nc(Nc3ncc(C(C)=O)c(C)n3)nc(C)c2c1`, the binding response (% of control) was 49% [inhibitor] (active). The result for `Cc1nonc1C1CCCN1Cc1nc(-c2ccc(F)cc2F)oc1C` (stereo not drawn) reads 85%.

Turning to `COc1ccccc1NC(=S)N1CCN(C(c2ccccc2)c2ccccc2)CC1`, the binding response (% of control) was 102%. With `CCOC(=O)c1cc2occc2n1CC(=O)N1CCN(C(=O)c2ccco2)CC1` the figure was 0% [inhibitor] (active); with `O=c1c2ccccc2nnn1CSc1nnnn1-c1ccccc1`, 101%; with `O=C(CN1C(=O)CSC1=O)N1CCCC(Nc2ccc(F)cc2)C1` (stereo not drawn), 102%. The result for `COc1ccc(N2CCN(C(=O)c3cccs3)CC2)cc1` reads 97%. With `Cc1cnc(CN(C)C(=O)C2CCC(=O)N(CCc3cccc(F)c3)C2)[nH]1` (stereo not drawn) the figure was 104%.

With `COc1cc2c(cc1OC)CN(C(=O)c1ccc(S(=O)(=O)N3CCCCCC3)cc1)CC2`, the binding response (% of control) is 132% (active). On to `COc1cccc(N2CCN(c3ccc4nnc(CCC(=O)N5CCN(C)CC5)n4n3)CC2)c1`, for which the binding response (% of control) is 100%. With `CCOC(=O)C1CN(S(=O)(=O)c2ccc(OC)cc2)c2cc(Cl)ccc2O1` (stereo not drawn), the binding response (% of control) was 105%. The result for `COc1ccc(CC(=O)N2N=C(C)CC2(O)C(F)(F)F)cc1` (stereo not drawn) reads 129% (active); that for `CC(C)CCC(C)NC(=O)c1ccc2nccnc2c1` (stereo not drawn), 61%.

Take `COc1ccc(C(=O)Cc2cnn(-c3ccccc3)c2)c(O)c1`: the binding response (% of control) is 101%. With `Cc1[nH]c2ccc(S(N)(=O)=O)cc2c1C` the figure was 81% [inhibitor] (active). Turning to `FC(F)(F)c1nc(-c2ccccc2)ncc1-c1nnnn1-c1ccccc1`, the binding response (% of control) was 48% [inhibitor] (active). As for `COc1cc(C2C3=C(CCCC3=O)OC3=C2C(=O)CCC3)ccc1OCC(=O)Nc1ccccc1`, the binding response (% of control) was 100%. For the compound `Cc1ccc(Cn2c(C)c3cnn(CC(=O)NCc4ccccn4)c(=O)c3c2C)cc1`, the binding response (% of control) was 100%. The result for `Cc1nc2ccc(S(=O)(=O)NC(C(=O)N3CCCCCC3)C(C)C)cc2s1` (stereo not drawn) reads 105%; that for `COc1ccc(CNc2ncnc3ccccc23)cc1`, 100%. As to `C/C(=N\NC(=O)Cc1ccc(F)cc1)c1ccc(F)cc1`, the binding response (% of control) was 98%. With `CC1(c2nnc(-c3ccncc3)o2)CC(c2cccnc2)=NO1` (stereo not drawn) the figure was 101%; with `O=C(CN(C(=O)c1nsc(Cl)c1Cl)c1cccc(F)c1)NC1CCCC1`, 99%; with `O=C(OCc1cc2ccccc2[nH]c1=O)c1cccnc1`, 109%. The result for `O=C(O)CSCc1nc2ccccc2s1` reads 96%; that for `CCOc1ccccc1C1C(C(=O)OC)=CN(C)C=C1C(=O)OC`, 102%; that for `COc1ccc2nc(Nc3nc4cc5c(cc4s3)OCCO5)sc2c1`, 137% (active). With `CCOC(=O)c1cc2c(ccn2C)n1CC(=O)N1CCC(C)CC1` the figure was 111%.

Turning to `CCOc1cc(C(=O)OCC(=O)Nc2cccc(C)c2)ccc1OCC(=O)N1CCOCC1`, the binding response (% of control) is 137% (active). The result for `N#C/C(=C\c1ccccc1C(F)(F)F)C(=O)Nc1ccccc1F` reads 97%; that for `CC(=O)C1=C(O)C(=O)N(c2ccc(Br)cc2)C1c1ccc([N+](=O)[O-])cc1` (stereo not drawn), 98%. Regarding `Cc1ccc(-n2c(SCC(=O)N3c4ccccc4Sc4ccccc43)nnc2-c2ccncc2)cc1`, the binding response (% of control) was 97%.

Take `Cc1cn(COC/C=C/c2ccccc2)c(=O)[nH]c1=O`: the binding response (% of control) was -2% [inhibitor] (active). The result for `COc1ccc(S(=O)(=O)NC(C)c2ccccc2)cc1C(=O)N1CCCCC1` (stereo not drawn) reads 103%; that for `COc1ccc(NC(=O)Cn2nnc(C(=O)NCCc3ccc(OC)c(OC)c3)c2N)cc1`, 2% [inhibitor] (active); that for `CN(Cc1ccccc1Cl)C(=O)C1CCC(=O)N(CCc2cccc(F)c2)C1` (stereo not drawn), 102%. Turning to `CCn1c(NCCc2ccc(OC)c(OC)c2)nc2c1c(=O)n(C)c(=O)n2C`, the binding response (% of control) was 103%. With `COC(C[C@@H](O)C[C@@H](O)[C@H](C)OCc1ccccc1)OC`, the binding response (% of control) is 101%. With `COc1ccc(/C=N/N=C2/C(=O)Nc3ccccc32)cc1O` the figure was 100%. The result for `COc1ccc(NC(=O)CS(=O)(=O)c2ccccc2)cc1` reads 105%; that for `COc1ccc(C(=O)C[n+]2ccc(C)cc2)cc1`, 134% (active); that for `CCCC/S(C)=N/S(=O)(=O)c1ccc(C)cc1` (stereo not drawn), 100%. Take `COc1cccc(NC(=O)COc2cc(C)cc3oc(=O)cc(C)c23)c1`: the binding response (% of control) is 103%. The result for `COc1ccc(CNC(=O)C2CCN(S(=O)(=O)N3CCOCC3)CC2)cc1` reads 104%; that for `Cc1ccc(-c2nc(-c3ccncc3)no2)c(C)c1`, 102%; that for `CCOc1ccc(NC(=O)C2CCN(C(=O)N3CCOc4ccccc43)CC2)cc1`, 103%. Turning to `O=C1CCN(CCCc2ccccc2)CCN1CCO`, the binding response (% of control) is 101%. As to `CCn1cc(S(=O)(=O)c2cccc(C)c2)c(=O)c2cc(F)c(N3CCN(C)CC3)cc21`, the binding response (% of control) is 101%. The result for `COC(=O)CCCC1=CC2=CC(=O)C(C)(OC(=O)c3cccs3)C(=O)C2=CN1CC1CC1` (stereo not drawn) reads 93%; that for `NS(=O)(=O)c1ccc2nc(NC(=O)C3=COCCO3)sc2c1`, 100%.

With `O=C(Nc1ccc(O)cc1)c1ccc(NC(=O)c2ccco2)cc1`, the binding response (% of control) is 101%. `COc1cc2c(cc1OC)C(C(=O)Nc1cc(C)c(OC)c(C)c1)CC(=O)N2` (stereo not drawn): the binding response (% of control) is 109%.

Regarding `COc1ccc(CNC(=O)CN(Cc2ccccc2Cl)C(=O)c2csnn2)cc1`, the binding response (% of control) was 104%.

Consider `CCOC(=O)/C(C#N)=C/c1ccc(N2CCCCC2)cc1`, for which the binding response (% of control) is 99%. The result for `Cc1cc2cc(CNC(=O)c3ccc(S(=O)(=O)N4CCOCC4)cc3)ccc2[nH]1` reads 94%; that for `O=C(O)c1cccnc1NC1CCCC1`, 80% [inhibitor] (active). The result for `C=CCSc1nnc2c(n1)-c1cccc3cccc-2c13` reads 104%. With `COC(C[C@@H]1O[C@@H]1C(=O)[C@@H](C)OCc1ccccc1)OC` the figure was 102%; with `Cc1cccc(NC(=O)CCN2CC(C)CC(C)C2)c1` (stereo not drawn), 107%; with `Cc1ccc(NC(=O)C2CCN(S(=O)(=O)c3ccc4c(c3)NC(=O)CO4)CC2)cc1C`, 106%. On to `CC1(C(=O)O)CCC(C(=O)Nc2ccc(Cl)c(Cl)c2)C1(C)C` (stereo not drawn), for which the binding response (% of control) is 103%. With `CCN(CC)CCCNC(=O)c1cn(C)c2ccc(S(=O)(=O)N(C)C3CCCCC3)cc2c1=O` the figure was 100%. The result for `O=C1CC(N2CCN(c3ccc(F)cc3)CC2)C(=O)N1c1ccccc1` (stereo not drawn) reads 100%; that for `CC(C)CNC(=O)C(=O)NCc1ccccc1`, 96%; that for `O=C(c1ccc(CS(=O)(=O)c2ccccc2)o1)N1CCN(c2ccccc2)CC1`, 102%.

Consider `CNC[C@H](CC1CCCCC1)NC[C@H](NCCC1CCCC1)[C@H](C)O`, for which the binding response (% of control) is 102%. `NC(=O)C1CCN(C(=O)CC2C(=O)NCCN2Cc2cccc(Oc3ccccc3)c2)CC1` (stereo not drawn): the binding response (% of control) was 101%.

Turning to `O=C(CSc1ccc(-c2ccc(F)cc2)nn1)Nc1ccc2c(c1)OCCO2`, the binding response (% of control) is 133% (active). With `Cc1ccc(CC2C(=O)N(c3ccc(F)cc3)C(=O)C2C)cc1` (stereo not drawn) the figure was 99%; with `Cc1ccc(S(=O)(=O)N2CCC3(CC2)OCCO3)c(C)c1`, 101%.
